# L3MBTL1 block – L3MBTL1 (human) inhibition | Q9Y468 | AlphaScreen L3MBTL1–H3K9me1 peptide binding | 0.66% of 230,000 active | Potency, µM (top dose mostly 57.1 µM), for inactives: at the highest dose activity, negative = inhibition, actives largely listed as inhibitors; note: % is set by controls: 0 for no effect and ±100 for the full control effect; nearly all actives have a fitted effect of over 60% in size
#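 AlphaScreen assay: L3MBTL1 (50 nM final) was preincubated 30 min at room temperature with biotinylated H3(1-15)K9me1 peptide (75 nM final), then 30 min with library compounds; streptavidin donor and nickel chelate acceptor beads (10 ug/mL final) added, 30 min dark.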
# JMJD2A Tudor – blocks the human JMJD2A Tudor domain. 4.4% of 390,000 active. Potency, µM (highest dose often 114 µM), inactives show top-dose activity change, negative = inhibition, usual class: inhibitors. AlphaScreen JMJD2A-Tudor / H3K4me3 peptide binding. O75164; note: % is set by controls: 0 for no effect and ±100 for the full control effect; nearly all actives have a fitted effect of over 50% in size
# Target sequence (O75164 whole entry, looked up, the tested form may be a part): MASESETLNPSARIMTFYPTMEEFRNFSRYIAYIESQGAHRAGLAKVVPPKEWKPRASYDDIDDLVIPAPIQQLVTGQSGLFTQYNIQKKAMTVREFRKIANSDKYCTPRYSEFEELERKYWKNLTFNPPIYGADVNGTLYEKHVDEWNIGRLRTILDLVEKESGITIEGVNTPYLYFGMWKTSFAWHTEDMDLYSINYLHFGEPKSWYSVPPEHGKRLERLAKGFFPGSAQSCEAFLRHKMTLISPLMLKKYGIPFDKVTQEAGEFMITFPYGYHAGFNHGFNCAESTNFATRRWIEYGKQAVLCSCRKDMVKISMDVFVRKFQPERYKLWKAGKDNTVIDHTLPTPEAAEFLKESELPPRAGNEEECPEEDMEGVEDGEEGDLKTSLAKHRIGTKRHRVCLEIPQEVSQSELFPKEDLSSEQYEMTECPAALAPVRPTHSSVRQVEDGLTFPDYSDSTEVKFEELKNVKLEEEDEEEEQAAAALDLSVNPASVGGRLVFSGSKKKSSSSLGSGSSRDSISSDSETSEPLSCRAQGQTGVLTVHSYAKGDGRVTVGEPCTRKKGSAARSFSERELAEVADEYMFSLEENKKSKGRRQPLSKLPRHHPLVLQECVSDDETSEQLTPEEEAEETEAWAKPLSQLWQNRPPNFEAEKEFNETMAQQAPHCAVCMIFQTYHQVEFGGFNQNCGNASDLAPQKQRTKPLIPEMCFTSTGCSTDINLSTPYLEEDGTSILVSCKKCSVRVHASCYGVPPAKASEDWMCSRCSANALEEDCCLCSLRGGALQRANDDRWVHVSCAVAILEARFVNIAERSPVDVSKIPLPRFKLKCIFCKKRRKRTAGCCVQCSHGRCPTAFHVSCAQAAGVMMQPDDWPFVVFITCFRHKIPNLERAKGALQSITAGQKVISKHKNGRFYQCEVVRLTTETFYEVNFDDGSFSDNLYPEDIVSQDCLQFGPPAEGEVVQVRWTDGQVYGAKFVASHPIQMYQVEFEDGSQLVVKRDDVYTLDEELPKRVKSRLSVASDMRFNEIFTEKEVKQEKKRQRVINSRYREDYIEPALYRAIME
# G9a block – inhibitors of human histone lysine methyltransferase G9a. G9a H3K9 monomethylation, AlphaScreen, 2 h. Potency, µM (top dose mostly 102 µM), for the others: at the highest dose activity, negative = inhibition, actives largely listed as inhibitors. 8.8% of 350,000 active. Q96KQ7; note: % is set by controls: 0 for no effect and ±100 for the full control effect; nearly all actives have a fitted effect of over 75% in size
#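 Compounds were preincubated with 20 nM G9a for 15 min, after which biotinylated H3K9 peptide (500 nM) and SAM (20 uM) started a 2 h room-temperature reaction. Monomethylated product was quantified by antibody-based AlphaScreen chemiluminescence.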
# HP1b chromo inh – blocks HP1-beta chromodomain binding to methylated histone tails. AlphaScreen HP1-beta / biotin-H3K9me3 peptide binding. 0.56% of 390,000 active. AID 540317. Potency, µM (series often up to 114 µM), inactives show top-dose activity change, negative = inhibition, hits mostly inhibitors; note: nearly all actives have a fitted effect of over 70% in size
#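 Compound inhibition of the preformed complex between 50 nM HP1-beta and 50 nM biotinylated H3K9me3 peptide was read by AlphaScreen. Buffer was PBS pH 7.4 with 0.01% Tween-20. Incubations ran 30 min at room temperature, with 10 ug/mL donor/acceptor beads.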
# Sfp PPTase inh – Sfp phosphopantetheinyl transferase inhibition; Q9F4F7; Biochemical Sfp PPTase activity, qHTS; Potency, µM, inactives show largest response in the series, negative = inhibition, most hits filed as inhibitors; 3.5% of 310,000 active; AID 1490;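 note: the enzyme is Sfp with the accession as filed and its product quenches rhodamine fluorescence; 0% = enzyme reaction without inhibitor and -100% = no enzyme wells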
#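 With Hepes-Na pH 7.6 buffer containing 10 mM MgCl2, Sfp (15 nM) modified BHQ-2-YbbR (12.5 uM) using rhodamine-CoA (5 uM). Two reads 30 minutes apart at 525/598 nm yielded each well's rate.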
# BAZ2B block – BAZ2B (human) inhibition | Potency, µM (doses to about 114 µM), without a hit: at the top dose activity change, negative = inhibition, usual class: inhibitors | Q9UIF8 | 4.4% of 360,000 active | AlphaScreen BAZ2B-H3K14Ac peptide displacement; note: % is set by controls: 0 for no effect and ±100 for the full control effect; nearly all actives have a fitted effect of over 60% in size
#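 Compounds, titrated to a top concentration of 110 uM, were incubated 30 min at room temperature with preformed BAZ2B/acetyl-K14 H3 peptide complex (50 nM each). Proximity signal was measured by AlphaScreen after 20 min with beads.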
# Numbers without * were called inactive; ? = inconclusive; · = not tested or not shown; ! = not active in a repeat; [ ] = another dose, or the depositor's remark. The list is not random: actives were taken first. Their share in the collection is about 12%. Calls come from the whole dose curve; as a rule, active = well fitted curve in the direction sought with a large enough effect; inconclusive = small, poorly fitted or top-dose-only effect, or another doubt; inactive = no such curve, though single readings can be large; an effect the other way counts as inactive or inconclusive. Potency is the fitted concentration of half-maximal effect.
SMILES,L3MBTL1 block,JMJD2A Tudor,G9a block,HP1b chromo inh,Sfp PPTase inh,BAZ2B block
c1cncc(-c2cccnc2)c1,4.5%,-14.2%[57.1 µM],·,36.7%,-20.8%,39.8µM*
CCCCn1c(=O)[nH]c(=O)c2c1nc(-c1ccc(-c3ccccc3)cc1)n2C,·,-7.4%,39.8µM*,49.1%,14.2%,0.6%
COc1ccccc1N1CCN(c2nc3c(S(=O)(=O)c4ccccc4)nnn3c3ccc(Cl)cc23)CC1,·,-12.7%,-9.5%[59 µM],11.1%,·,-6.8%
Cc1c(NC(=O)c2nc3ccccc3nc2N2CCCCC2)cccc1[N+](=O)[O-],·,?,-50.9%[59 µM],-12.2%,·,?
CC(=O)c1cccc(S(=O)(=O)NC2CC2)c1,7.0%,-8.2%,44.7µM*,28.3%,3.2%,-23.2%
O=C(Nc1ccccc1)c1nc[nH]c1C(=O)N1CCN(c2ccccc2)CC1,-4.8%,-2.2%,6.1%[0.501 µM],38.4%,·,-5.0%
COc1ccc(-n2c(=O)c(C)nc3cnc(Oc4ccccc4)nc32)cc1,·,·,7.7%[12.7 µM],·,11.6%,·
c1cncc(CNc2nc(-c3ccoc3)nc3ccccc23)c1,·,·,·,·,39.8µM*,·
CCOc1ccc(C(=O)c2cn(CC(=O)Nc3cc(OC)cc(OC)c3)c3ccc(F)cc3c2=O)cc1,·,-33.4%,?,25.8%,·,89.1µM*
Cc1[nH][nH]c(=O)c1C(c1c(C)[nH][nH]c1=O)c1cn(Cc2ccccc2Cl)c2ccccc12,-28.0%,?,14.1µM*,?,-11.0%,?
COc1ccc(C=NN=C2c3ccccc3-c3ccccc32)cc1OC,·,12.6µM*,·,?,·,·
Cc1nc2sc(C(c3ccccc3)N3CCN(C(=O)c4ccco4)CC3)c(O)n2n1 (centres undefined),-12.4%,-4.1%,-3.1%[59 µM],29.2%,3.4%,-5.2%
CCCOc1ccc(C(=O)Nc2ccc3nn(-c4ccc(OC)c(Cl)c4)nc3c2)cc1,·,-24.5%,26.2%[59 µM],64.9%,·,6.2%
O=C(CSc1nnc2[nH]c(=O)cc(-c3ccccc3)n12)Nc1cc(C(F)(F)F)ccc1Cl,·,2.9%,-1.7%[59 µM],52.4%,·,4.0%
Cn1ncc2c(Nc3ccccc3Cl)nc(Nc3ccccc3Cl)nc21,7.6%,-32.2%,-3.3%[2.33 µM],-8.3%,-7.0%,-7.3%
Fc1cccc(NC(=S)NNc2c3ccccc3nc3ccccc23)c1,·,?,15.8µM*,?,-8.6%,7.08µM*
COC(=O)CCCC1=CC2=CC(=O)C(C)(OC(=O)c3cccs3)C(=O)C2=CN1CCc1ccccn1 (centres undefined),·,-22.5%,11.0%[59 µM],20.7%,-0.2%,-30.2%
COc1ccc(OC)c(NC(=O)c2nc(S(=O)(=O)Cc3ccc(F)cc3)ncc2Cl)c1,·,?,7.08µM*,-6.5%,·,?
CCn1cc(CN2CCc3c([nH]c4ccccc34)C2c2ccc(F)c(OC)c2)c(C)n1 (centres undefined),-23.8%,?,44.7µM*,?,-2.5%,22.4µM*
Clc1cccc(CSc2nnc(-c3ccccn3)n2Cc2ccco2)c1,-7.5%,-26.4%,?,19.0%,-20.3%,?
COc1ccc(N2CCN(Cc3cccn3-c3nnc(N4CCN(C5CCCCC5)CC4)s3)CC2)cc1,·,50.1µM*,?,?,·,?
COc1ccc(OC)c(CCNC(=O)c2cc3c(=O)n(C)c4ccccc4c3n2C)c1,·,-19.2%,-37.9%[59 µM],12.3%,·,?
N#C/C(=C/c1ccc(Br)o1)C(N)=S,-5.1%,·,31.6µM*,·,35.5µM*,?
CC1(C)C[C@@H]2C(=O)CCC3O[C@@]3(C)CCC21 (some centres undefined),·,·,·,·,15.2%,·
CC1CCC(NC(=O)CCc2cn(Cc3ccc(F)cc3)c3ccccc23)CC1 (centres undefined),·,-12.8%,-31.5%[59 µM],25.2%,·,-14.0%
SMILES,L3MBTL1 block,JMJD2A Tudor,G9a block,HP1b chromo inh,Sfp PPTase inh,BAZ2B block
CCOC(=O)c1c(C)[nH]c(C)c1C(=O)COC(=O)CCOc1ccccc1OC,-6.0%,79.4µM*,?,-23.2%,-5.2%,-32.2%
Cc1coc2c(C)c3oc(=O)c(CCC(=O)NCCC(=O)O)c(C)c3cc12,·,?,4.7%,4.7%,-3.4%,50.1µM*
O=[N+]([O-])c1cc(F)cc(F)c1Nc1ccc(F)cc1,·,35.5µM*,·,?,·,·
O=C(NCc1cccnc1)c1nn(-c2ccccc2F)nc1CO,·,-11.6%,-8.7%[59 µM],10.6%,·,-1.0%
O=C(Oc1cccc2cccnc12)c1cccc(N2C(=O)C3C4CCC(C4)C3C2=O)c1 (centres undefined),?,70.8µM*,0.794µM*,-4.4%,44.7µM*,10µM*
CCCCS(=O)(=O)CC(O)CSc1nc(-c2ccc(C)cc2)cc(-c2ccccc2)c1C#N (centres undefined),·,-24.8%,7.94µM*,-7.9%,·,-2.5%
Cc1c(Cl)ccc2sc(N3CCN(C(=O)c4ccco4)CC3)nc12,·,-18.5%,-27.7%[59 µM],-1.4%,·,?
CC(C)c1ccc(NC(=O)CCNS(=O)(=O)c2ccc3c(c2)CCCC(=O)N3)cc1,·,-22.3%,-1.1%[59 µM],36.6%,·,10.5%[57.1 µM]
CCC(C)N(C(=O)Cn1c(Cl)nc2c1c(=O)n(C)c(=O)n2C)C1CCS(=O)(=O)C1 (centres undefined),·,-13.8%,·,15.1%,8.4%,-4.7%
COC(=O)COc1ccc2c(c1)O/C(=C\c1ccco1)C2=O,·,?,25.1µM*,-18.9%,56.2µM*,?
Cc1ccc(/C([O-])=C(/C(=S)NCc2ccccc2)[n+]2ccccc2)cc1[N+](=O)[O-],-4.2%,-25.3%,20µM*,-8.7%,-25.7%,?
CC(=O)Nc1ccc(NC(=O)c2nc(S(=O)(=O)Cc3ccc(F)cc3)ncc2Cl)cc1,·,-11.0%,?,39.8%,·,1.3%
COc1ccc(N2CCN(C(=O)CCCSc3nc4ccccc4[nH]3)CC2)cc1,·,-17.4%,44.7µM*,11.6%,2.4%,-26.1%
C/C(Cl)=C/Cn1c(SCC(C)C)nc2c1c(=O)[nH]c(=O)n2C,1.9%,8.7%,50.1µM*,10.1%,-15.3%,7.6%
COc1ccc(S(=O)(=O)NNc2nc(C)cc(C)n2)cc1[N+](=O)[O-],·,-13.8%,·,6.6%,50.1µM*,-9.3%
COC(=O)c1ccc(/C=C/c2ccc3cccc(OC)c3n2)cc1,45.8%,10.1%,33.2%[59 µM],52.4%,44.7µM*,22.6%
O=C(Cn1c(-c2ccccc2)noc1=O)Nc1ccc(N2CCCCCC2)cc1,?,22.4µM*,?,?,10.7%,22.4µM*
Cc1occc1-c1nnc(SCC(=O)Nc2ccccc2)n1CCc1ccccc1,-8.2%,-17.2%,1.5%[12.7 µM],16.0%,-5.3%,-36.1%
CCCC(=O)NCC(c1ccc2c(c1)OCO2)N1CCN(c2ccccc2)CC1 (centres undefined),·,-10.0%,-4.1%[59 µM],29.7%[57 µM],·,5.2%
COc1ccc(-c2oc3ncn4nc(COc5ccc(C)cc5)nc4c3c2-c2ccc(OC)cc2)cc1,·,-0.3%,0.9%[59 µM],34.2%,·,-19.0%
Oc1ccccc1N=Cc1sc2ccccc2c1Cl,-1.1%,-26.8%,?,?,56.2µM*,?

# Screening data (PubChem BioAssay)
